# Measurements: PubChem BioAssay
# Active and inactive are the calls of the source. Unless noted, no rule for the calls is given here.
# What was measured:
# [1] = test system: Wnt5a (protein binding on small-molecule microarray); assay: small molecules binding Wnt5a protein – biophysical, small-molecule microarray, 635/667 nm fluorescence, primary screen (AID 1142); details: 635 nm fluorescence, higher = more signal;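 also: fluorescence read at 667 nm with signal to noise per printed feature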
# [2] = ATP-based viability of Huh7 replicon cells – cell-based, CellTiter-Glo luminescence, basal, 48 h, cytotoxicity control for HCV replication inhibitor project, primary screen (AID 1143); details: higher = more signal, called active from +8 up or from −8 down;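 also: Huh7 hepatoma cells carrying a hepatitis C replication reporter with no stimulus; test concentration not given here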
# [3] = Pseudomonas biofilm growth suppression – PAO1 strain, BacTiter-Glo luminescence, LB-PBS, primary screen (AID 1144); details: P. aeruginosa PAO1 biofilm, 12 h, higher = more signal
# [4] = basal CRE-LacZ reporter activity in PC12 – cell-based, unstimulated, primary screen (AID 1145); details: no forskolin, luminescence, 4.5 h, higher = more signal, called active from +8 up or from −8 down
# [5] = forskolin-driven CRE-LacZ activity in PC12 – cell-based, CRE-LacZ reporter, forskolin-stimulated, primary screen (AID 1146); details: luminescence, 4.5 h, higher = more signal, called active from +8 up or from −8 down;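 also: PC12 cells with 6xCRE LacZ reporter stimulated by forskolin 10 µM; beta-galactosidase reporter signal reflecting CREB driven transcription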
# [6] = target: Streptavidin (Streptomyces avidinii) (UniProt P22629); assay: compounds binding control protein streptavidin – biophysical, small-molecule microarray, 635/667 nm fluorescence, artefact control for SMM compound annotation, primary screen (AID 1147); details: higher = more signal;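 also: signal reflects streptavidin binding to arrayed compounds as a control protein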
# Streptavidin (Streptomyces avidinii), sequence (P22629 whole entry, looked up): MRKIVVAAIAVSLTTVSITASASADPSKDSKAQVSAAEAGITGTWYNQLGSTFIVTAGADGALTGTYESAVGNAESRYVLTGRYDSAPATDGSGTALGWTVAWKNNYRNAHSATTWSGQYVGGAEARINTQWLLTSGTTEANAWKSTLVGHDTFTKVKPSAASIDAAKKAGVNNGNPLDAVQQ
# [7] = probe aInhba binding on compound microarray – biochemical, small-molecule microarray, 635/667 nm fluorescence, primary screen (AID 1148); details: higher = more signal;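 also: score merges 667nm spot fluorescence with signal-to-noise for antibody binding to printed compounds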
# Torsin-1A (Homo sapiens) [8] = target: Torsin-1A (Homo sapiens) (UniProt O14656); assay: TOR1A wild-type binding on microarray – cell lysate, small-molecule microarray, lysate, 635/667 nm, primary screen (AID 1149); details: COS7 hTOR1A-WT lysate, 635 nm fluorescence, higher = more signal
# Torsin-1A (Homo sapiens), sequence (O14656 whole entry, looked up): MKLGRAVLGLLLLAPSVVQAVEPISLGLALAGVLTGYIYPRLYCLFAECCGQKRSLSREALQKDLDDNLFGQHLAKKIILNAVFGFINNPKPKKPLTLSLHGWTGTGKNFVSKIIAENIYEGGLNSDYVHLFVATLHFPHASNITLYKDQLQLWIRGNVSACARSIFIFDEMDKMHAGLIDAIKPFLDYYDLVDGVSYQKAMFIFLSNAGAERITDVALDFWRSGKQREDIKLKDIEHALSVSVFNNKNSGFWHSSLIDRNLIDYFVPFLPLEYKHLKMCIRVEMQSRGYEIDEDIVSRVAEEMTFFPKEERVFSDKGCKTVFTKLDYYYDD
# Torsin-1A (Homo sapiens) [9] = target: Torsin-1A (Homo sapiens) (UniProt O14656); assay: torsin A mutant lysate binding on microarrays – cell lysate, small-molecule microarray, COS7 lysate, 635/667 nm fluorescence, primary screen (AID 1150); details: COS7 hTOR1A mutant lysate, 635 nm fluorescence, higher = more signal;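 also: score pools 667 nm emission and signal to noise measuring lysate protein binding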
# [10] = test system: Sonic hedgehog protein (Shh); assay: Sonic hedgehog microarray binding compounds – biochemical, small-molecule microarray, 635/667 nm fluorescence, primary screen (AID 1151); details: 635 nm fluorescence, higher = more signal;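 also: Shh protein binding to compounds spotted on small-molecule microarray slides; score combines spot fluorescence intensity with signal-to-noise across triplicate slides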
# [11] = optical density shifts of acrAB sulA E. coli – strain DRC41, OD650, 48 h, E. coli filamentation inducer project, primary screen (AID 1152); details: higher = more signal, called active from +8 up or from −8 down;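 also: E. coli MC1000 strain DRC41 lacking acrAB efflux pump and sulA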
# [12] = probe aLefty1 binding on compound microarray – biochemical, small-molecule microarray, 635/667 nm fluorescence, primary screen (AID 1153); details: higher = more signal;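 also: score merges spot fluorescence with signal-to-noise ratio from the scanned slide images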
# [13] = plasmodial surface anion channel blockers, osmotic lysis – cell-based, P. falciparum Indochina, OD700, 1 h, primary screen (AID 1154); details: P. falciparum Indochina infected RBC osmotic lysis, higher = more signal, called active from +8 up or from −8 down
# [14] = plasmodial surface anion channel blockers, osmotic lysis – cell-based, P. falciparum Indochina, OD700, 2 h, primary screen (AID 1155);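 also: lysis reports solute entry through the parasite surface anion channel PSAC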; details: P. falciparum Indochina infected erythrocytes, higher = more signal, called active from +8 up or from −8 down
# [15] = changes in parasitized red cell lysis, either direction – P. falciparum Indochina, OD700, 3 h, PSAC antagonist project, primary screen (AID 1156); details: P. falciparum-infected erythrocytes, osmotic lysis, higher = more signal, called active from +8 up or from −8 down
# [16] = plasmodial surface anion channel blockers, osmotic lysis – cell-based, P. falciparum Indochina, OD700, 18 h, primary screen (AID 1157); details: P. falciparum Indochina infected erythrocytes, osmotic lysis OD700, 18 h; higher = more signal, called active from +8 up or from −8 down
# [17] = S6 kinase pathway phospho-S6 level changes – cell-based, A549, cytoblot, luminescence, serum-stimulated, primary screen (AID 1158); details: 5 h, higher = more signal;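 also: serum-stimulated A549 lung adenocarcinoma cells; signal is phosphorylated S6 detected by cytoblot immunostaining with HRP secondary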
# [18] = target: NADPH oxidase 2 (Homo sapiens) (UniProt P04839); assay: compounds shifting NOX2 Amplex Red fluorescence – cell-based, HEK293-NOX2, PMA-stimulated, NOX inhibitor project, primary screen (AID 1159); details: 45 min, higher = more signal, called active from +8 up or from −8 down; also: test concentration not given here
# NADPH oxidase 2 (Homo sapiens), sequence (P04839 whole entry, looked up): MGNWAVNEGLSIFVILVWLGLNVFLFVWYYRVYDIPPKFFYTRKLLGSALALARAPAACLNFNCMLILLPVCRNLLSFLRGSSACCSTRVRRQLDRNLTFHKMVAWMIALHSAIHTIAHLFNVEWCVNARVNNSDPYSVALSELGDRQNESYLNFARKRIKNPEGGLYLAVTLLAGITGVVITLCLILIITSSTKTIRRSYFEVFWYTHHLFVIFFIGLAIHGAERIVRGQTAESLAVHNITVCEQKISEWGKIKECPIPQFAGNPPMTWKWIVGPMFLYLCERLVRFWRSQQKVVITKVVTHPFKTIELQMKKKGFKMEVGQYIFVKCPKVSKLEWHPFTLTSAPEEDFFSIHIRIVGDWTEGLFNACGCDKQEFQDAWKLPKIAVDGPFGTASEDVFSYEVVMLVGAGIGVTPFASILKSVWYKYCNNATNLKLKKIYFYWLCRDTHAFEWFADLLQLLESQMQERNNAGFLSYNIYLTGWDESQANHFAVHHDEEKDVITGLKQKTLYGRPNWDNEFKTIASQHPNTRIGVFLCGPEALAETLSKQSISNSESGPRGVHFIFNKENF
# [19] = target: NADPH oxidase 4 (Homo sapiens) (UniProt Q9NPH5); assay: compounds shifting NOX4 Amplex Red fluorescence – cell-based, HEK293-NOX4, tetracycline-induced, NOX inhibitor project, primary screen (AID 1160); details: HEK293-NOX4, Amplex Red H2O2 fluorescence, 45 min; higher = more signal, called active from +8 up or from −8 down
# NADPH oxidase 4 (Homo sapiens), sequence (Q9NPH5 whole entry, looked up): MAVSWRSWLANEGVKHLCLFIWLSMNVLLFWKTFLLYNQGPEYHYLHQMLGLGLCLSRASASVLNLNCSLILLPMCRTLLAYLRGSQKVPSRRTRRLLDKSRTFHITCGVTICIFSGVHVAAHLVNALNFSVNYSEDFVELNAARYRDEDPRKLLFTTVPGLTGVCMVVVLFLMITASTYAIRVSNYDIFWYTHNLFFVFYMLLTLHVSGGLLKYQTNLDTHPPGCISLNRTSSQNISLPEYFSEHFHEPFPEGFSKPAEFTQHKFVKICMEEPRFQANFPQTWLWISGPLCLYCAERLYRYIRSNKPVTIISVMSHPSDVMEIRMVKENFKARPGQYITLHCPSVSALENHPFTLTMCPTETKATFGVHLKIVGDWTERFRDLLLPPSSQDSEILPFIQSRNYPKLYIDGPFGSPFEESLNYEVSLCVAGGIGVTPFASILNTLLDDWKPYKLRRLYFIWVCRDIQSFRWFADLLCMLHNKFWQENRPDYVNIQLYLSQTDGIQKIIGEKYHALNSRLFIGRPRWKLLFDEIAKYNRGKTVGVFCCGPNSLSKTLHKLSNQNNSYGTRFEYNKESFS
# [20] = target: NADPH oxidase 5 (Homo sapiens) (UniProt Q96PH1); assay: compounds shifting NOX5 Amplex Red fluorescence – cell-based, HEK293-NOX5, NOX inhibitor project, primary screen (AID 1161); details: HEK293-NOX5, ionomycin, 45 min, higher = more signal
# NADPH oxidase 5 (Homo sapiens), sequence (Q96PH1 whole entry, looked up): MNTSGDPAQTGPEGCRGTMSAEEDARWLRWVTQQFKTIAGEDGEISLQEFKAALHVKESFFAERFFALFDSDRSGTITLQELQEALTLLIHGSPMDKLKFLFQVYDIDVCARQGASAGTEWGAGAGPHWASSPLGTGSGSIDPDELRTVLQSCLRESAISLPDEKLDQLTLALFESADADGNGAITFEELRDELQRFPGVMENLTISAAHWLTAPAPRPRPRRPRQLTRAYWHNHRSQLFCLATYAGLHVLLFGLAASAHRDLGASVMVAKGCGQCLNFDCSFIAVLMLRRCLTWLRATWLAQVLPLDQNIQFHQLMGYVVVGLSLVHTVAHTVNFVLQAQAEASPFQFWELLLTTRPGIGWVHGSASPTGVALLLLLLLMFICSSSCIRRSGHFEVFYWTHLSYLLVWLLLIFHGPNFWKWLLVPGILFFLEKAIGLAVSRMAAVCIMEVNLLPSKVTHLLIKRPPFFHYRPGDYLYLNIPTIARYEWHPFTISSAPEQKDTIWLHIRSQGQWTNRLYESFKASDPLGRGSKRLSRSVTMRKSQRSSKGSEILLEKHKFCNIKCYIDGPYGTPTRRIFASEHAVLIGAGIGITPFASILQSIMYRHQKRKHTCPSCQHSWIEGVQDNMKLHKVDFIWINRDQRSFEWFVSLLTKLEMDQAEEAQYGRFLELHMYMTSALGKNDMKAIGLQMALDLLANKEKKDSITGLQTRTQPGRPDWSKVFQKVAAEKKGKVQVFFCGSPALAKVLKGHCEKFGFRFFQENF
structure (smiles),measurement,setting,value
O=C1[C@@]23C=C(Br)[C@H](C[C@@H]2COC3)[C@@]12CO2,composite z-score,[1],0.731
same,z-score,[2],0.762 (inactive)
same,z-score,[3],0.461 (inactive)
same,z-score,[4],-0.329 (inactive)
same,z-score,[5],2.56 (inactive)
same,composite z-score,[6],-0.129
same,composite z-score,[7],-0.0986
same,composite z-score,Torsin-1A (Homo sapiens) [8],0.283
same,composite z-score,Torsin-1A (Homo sapiens) [9],0.276
same,composite z-score,[10],0.497
same,z-score,[11],-1.07 (inactive)
same,composite z-score,[12],-0.217
same,z-score,[13],0.297 (inactive)
same,z-score,[14],0.0503 (inactive)
same,z-score,[15],-0.497 (inactive)
same,z-score,[16],0.258 (inactive)
same,z-score,[17],-0.679
same,z-score,[18],0.249 (inactive)
same,z-score,[19],0.218 (inactive)
same,z-score,[20],0.139
C=CCNC(=O)[C@H]1[C@@H]2C(=O)O[C@@H](c3ccccc3)[C@@H](c3ccccc3)N2[C@@H](c2ccc(OCCO)cc2)[C@]12C(=O)N(C(=O)OCCOC)c1ccc(C#Cc3ccc(OC)cc3)cc12,composite z-score,[1],0.209
same,z-score,[2],-5.38 (inactive)
same,z-score,[3],0.054 (inactive)
same,z-score,[4],-1.43 (inactive)
same,z-score,[5],-0.857 (inactive)
same,composite z-score,[6],0.51
same,composite z-score,[7],0.152
same,composite z-score,Torsin-1A (Homo sapiens) [8],0.563
same,composite z-score,Torsin-1A (Homo sapiens) [9],0.86
same,composite z-score,[10],1.72
same,z-score,[11],2.2 (inactive)
same,composite z-score,[12],0.323
same,z-score,[13],3.4 (inactive)
same,z-score,[14],1.31 (inactive)
same,z-score,[15],-0.0152 (inactive)
same,z-score,[16],0.121 (inactive)
same,z-score,[17],2.44
same,z-score,[18],1.19 (inactive)
same,z-score,[19],0.615 (inactive)
same,z-score,[20],-0.0482
CN(C)C(=O)[C@]1(CCS(=O)(=O)c2ccccc2)N=C(c2ccc(OCCCO)cc2)O[C@@H]1c1ccccc1,composite z-score,[1],0.995
same,z-score,[2],-2.87 (inactive)
same,z-score,[3],-1.52 (inactive)
same,z-score,[4],1.42 (inactive)
same,z-score,[5],1.1 (inactive)
same,composite z-score,[6],1.22
same,composite z-score,[7],0.204
same,composite z-score,Torsin-1A (Homo sapiens) [8],0.957
same,composite z-score,Torsin-1A (Homo sapiens) [9],0.831
same,composite z-score,[10],-0.707
same,z-score,[11],0.0024 (inactive)
same,composite z-score,[12],-0.0072
same,z-score,[13],30.8 (active)
same,z-score,[14],25.7 (active)
same,z-score,[15],2.91 (inactive)
same,z-score,[16],6.06 (inactive)
same,z-score,[17],0.0637
same,z-score,[18],-0.461 (inactive)
same,z-score,[19],1.52 (inactive)
same,z-score,[20],-2.3
NCCCCCNC(=O)[C@@H]1C[C@@H]2C(=O)N3CCC[C@H]3C(=O)N2[C@@H]1c1ccc(O)cc1,composite z-score,[1],0.446
same,z-score,[2],-0.406 (inactive)
same,z-score,[3],-0.113 (inactive)
same,z-score,[4],0.143 (inactive)
same,z-score,[5],-0.707 (inactive)
same,composite z-score,[6],1.11
same,composite z-score,[7],0.0706
same,composite z-score,Torsin-1A (Homo sapiens) [8],0.778
same,composite z-score,Torsin-1A (Homo sapiens) [9],1.1
same,composite z-score,[10],0.468
same,z-score,[11],0.524 (inactive)
same,composite z-score,[12],1.08
same,z-score,[13],1.9 (inactive)
same,z-score,[14],0.106 (inactive)
same,z-score,[15],-0.696 (inactive)
same,z-score,[16],0.277 (inactive)
same,z-score,[17],-0.596
same,z-score,[18],0.105 (inactive)
same,z-score,[19],-1.53 (inactive)
same,z-score,[20],0.0464
O=C1OCCC/C=C\[C@H]2OC34C=CCN(c5ccc6ccccc6c5)C(=O)[C@H]3N(CCCO)C(=O)[C@@H]4C12 (stereo not given in full),composite z-score,[1],-0.482
same,z-score,[2],0.187 (inactive)
same,z-score,[3],2.06 (inactive)
same,z-score,[4],2.9 (inactive)
same,z-score,[5],-0.942 (inactive)
same,composite z-score,[6],-1.3
same,composite z-score,[7],-0.21
same,composite z-score,Torsin-1A (Homo sapiens) [8],-0.553
same,composite z-score,Torsin-1A (Homo sapiens) [9],-1.1
same,composite z-score,[10],-0.339
same,z-score,[11],-0.52 (inactive)
same,composite z-score,[12],-0.366
same,z-score,[13],3.21 (inactive)
same,z-score,[14],0.571 (inactive)
same,z-score,[15],-0.276 (inactive)
same,z-score,[16],0.187 (inactive)
same,z-score,[17],0.688
same,z-score,[18],2.08 (inactive)
same,z-score,[19],1.14 (inactive)
same,z-score,[20],2.53
COc1ccc([Si](C)(C)[C@H]2[C@H](CCO)O[C@@]3(C(=O)N(Cc4ccccc4)c4ccc(N5CCOC5=O)cc43)[C@@H]2C)cc1,composite z-score,[1],0.0771
same,z-score,[2],-4.87 (inactive)
same,z-score,[3],-0.521 (inactive)
same,z-score,[4],2.11 (inactive)
same,z-score,[5],-0.726 (inactive)
same,composite z-score,[6],1
same,composite z-score,[7],0.0756
same,composite z-score,Torsin-1A (Homo sapiens) [8],-0.112
same,composite z-score,Torsin-1A (Homo sapiens) [9],-0.12
same,composite z-score,[10],1.16
same,z-score,[11],-0.261 (inactive)
same,composite z-score,[12],-0.0025
same,z-score,[13],5.86 (inactive)
same,z-score,[14],1.9 (inactive)
same,z-score,[15],-0.307 (inactive)
same,z-score,[16],0.913 (inactive)
same,z-score,[17],0.577
same,z-score,[18],-1.36 (inactive)
same,z-score,[19],1.71 (inactive)
same,z-score,[20],2.27
COC(=O)[C@@]1(Cc2ccc(OC)cc2)[C@H]2c3cc(C(=O)N4CCCC4)n(Cc4cc(C)n(C)n4)c3C[C@H]2CN1C(=O)c1ccccc1,composite z-score,[1],0.973
same,z-score,[2],-0.434 (inactive)
same,z-score,[3],0.463 (inactive)
same,z-score,[4],-0.375 (inactive)
same,z-score,[5],0.543 (inactive)
same,composite z-score,[6],1.92
same,composite z-score,[7],0.605
same,composite z-score,Torsin-1A (Homo sapiens) [8],0.544
same,composite z-score,Torsin-1A (Homo sapiens) [9],0.24
same,composite z-score,[10],-0.319
same,z-score,[11],-0.703 (inactive)
same,composite z-score,[12],0.947
same,z-score,[13],1.46 (inactive)
same,z-score,[14],0.279 (inactive)
same,z-score,[15],0.63 (inactive)
same,z-score,[16],0.494 (inactive)
same,z-score,[17],-0.458
same,z-score,[18],0.755 (inactive)
same,z-score,[19],-0.134 (inactive)
same,z-score,[20],-2.8
C#C[C@@H](CC)O[Si](C#CCCCC#N)(C(C)C)C(C)C,composite z-score,[1],0.162
same,z-score,[2],-0.667 (inactive)
same,z-score,[3],0.132 (inactive)
same,z-score,[4],-0.868 (inactive)
same,z-score,[5],4.95 (inactive)
same,composite z-score,[6],-0.0686
same,composite z-score,[7],-0.0762
same,composite z-score,Torsin-1A (Homo sapiens) [8],0.491
same,composite z-score,Torsin-1A (Homo sapiens) [9],1.69
same,composite z-score,[10],0.473
same,z-score,[11],0.527 (inactive)
same,composite z-score,[12],-0.117
same,z-score,[13],1.58 (inactive)
same,z-score,[14],1.14 (inactive)
same,z-score,[15],0.186 (inactive)
same,z-score,[16],0.676 (inactive)
same,z-score,[17],-0.336
same,z-score,[18],1.03 (inactive)
same,z-score,[19],-0.222 (inactive)
same,z-score,[20],1.31
CN1C(=O)C2C=CC(C(O)c3cc(C(F)(F)F)cc(C(F)(F)F)c3)N(Nc3ccccc3)C2C1=O (stereo not given),composite z-score,[1],-0.253
same,z-score,[2],-0.73 (inactive)
same,z-score,[3],0.329 (inactive)
same,z-score,[4],0.626 (inactive)
same,z-score,[5],-0.0455 (inactive)
same,composite z-score,[6],0.0416
same,composite z-score,[7],-0.128
same,composite z-score,Torsin-1A (Homo sapiens) [8],-1.74
same,composite z-score,Torsin-1A (Homo sapiens) [9],1.13
same,composite z-score,[10],-0.145
same,z-score,[11],-1.07 (inactive)
same,composite z-score,[12],0.0341
same,z-score,[13],0.277 (inactive)
same,z-score,[14],0.301 (inactive)
same,z-score,[15],-0.753 (inactive)
same,z-score,[16],0.797 (inactive)
same,z-score,[17],-0.77
same,z-score,[18],-1.59 (inactive)
same,z-score,[19],-4.95 (inactive)
same,z-score,[20],-1.99
